Here are results for 40 compounds from PubChem BioAssay.

The source made the active and inactive calls. How the calls were made is not given here.

Sequence of Pantothenate synthetase (Mycobacterium tuberculosis (strain ATCC 25618 / H37Rv)) (P9WIL5 whole entry, looked up): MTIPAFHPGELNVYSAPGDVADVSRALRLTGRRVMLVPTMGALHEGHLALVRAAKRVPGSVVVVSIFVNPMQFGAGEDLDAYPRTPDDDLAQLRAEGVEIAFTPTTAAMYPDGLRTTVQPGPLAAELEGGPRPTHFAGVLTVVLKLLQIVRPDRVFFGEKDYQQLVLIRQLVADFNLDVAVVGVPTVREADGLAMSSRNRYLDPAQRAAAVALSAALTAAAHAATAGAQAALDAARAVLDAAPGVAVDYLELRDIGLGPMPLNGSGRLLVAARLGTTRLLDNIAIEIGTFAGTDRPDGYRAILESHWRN

The experiment concerns the target Pantothenate synthetase (Mycobacterium tuberculosis (strain ATCC 25618 / H37Rv)) (UniProt P9WIL5). Put plainly: Coupled enzyme confirmation of inhibitors against recombinant Mtb PanC (AID 375).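 Further: 0% = full reaction with vehicle and 100% = no enzyme background.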 As to conditions: coupled enzyme assay; at 10 µM, stronger effect = higher value.
What is called inhibition is the drop in the measured response relative to a control, in per cent. As for `CC(C)[N+](C)(CCOC(=O)C1c2ccccc2Oc2ccccc21)C(C)C`, the inhibition is 0% (inactive). Under `C/C(=C\c1ccco1)C1C(C#N)=C(N)OC2=C1C(=O)CC(C)(C)C2` (stereo not given) stands 12% (inactive); under `COC(=O)Cc1[nH]nc2c1C(C1C=CCCC1)C(C#N)=C(N)O2` (stereo not given), 3% (inactive). For `CC(=O)N1CCN(c2ccc(S(=O)(=O)N3CCCCC3)cn2)CC1`, the inhibition was 0% (inactive). Take `O=c1c[n+]([O-])c2ccccc2n1OCc1c(F)cccc1F`: the inhibition is 4% (inactive). Under `COc1ccccc1OCCSc1nc2ccccc2c(=O)[nH]1` stands 0% (inactive).

As to `Cc1ccccc1-n1c(Cn2c(=O)sc3ccccc32)nnc1SCC(=O)N1CCCC1`, the inhibition is 8% (inactive).

As for `COCCCNC(=O)CC1Oc2ccccc2NC1=O` (stereo not given), the inhibition is 0% (inactive). Under `CCCCCn1c(CN2CCN(C(=O)c3ccco3)CC2)nc2c1c(=O)n(C)c(=O)n2C` stands 1% (inactive).

On to `O=C(C1CCCCC1)N1CCC(c2nc3c(nnn3Cc3ccccc3Cl)c(=O)[nH]2)CC1`, for which the inhibition is 4% (inactive). On to `O=C(Nc1ccc2oc(=O)ccc2c1)c1cccnc1`, for which the inhibition is 0% (inactive).

In the case of `CC(C(N)=O)N1C(=O)C2C3C=CC(C3)C2C1=O` (stereo not given), the inhibition was 2% (inactive).

Take `CCCOc1ccc([C@@H]2C3CN(C(=O)OCC)CC=C3C(C#N)=C(N)C2(C#N)C#N)cc1OC` (stereo not given in full): the inhibition is 1% (inactive). For `Cc1cc(N2C(=O)C(O)=C(C(=O)c3ccc(C)o3)C2c2cccs2)no1` (stereo not given), the inhibition is 0% (inactive). In the case of `CCCNC(=O)CS(=O)(=O)Cc1nc(-c2cccc(OC)c2)oc1C` it was 0% (inactive); in that of `COCCCn1c2nc3ccccc3nc2c2c(=O)n(-c3ccccc3OC)cnc21`, 11% (inactive); in that of `CNC(=O)Oc1ccc2c(c1)[C@]1(C)CCN(C)[C@@H]1N2C`, 4% (inactive).

Regarding `N#CC(C(=O)Nc1ccccc1)=C1CCCCC1`, the inhibition was 7% (inactive). In the case of `COCCN1CCN(c2c(C)c(C)nc3cc(-c4cccc(OC)c4)nn23)CC1`, the inhibition was 0% (inactive). In the case of `COc1ccc(-c2c3c(=O)n(C)c(=O)n(C)c3cn2-c2cccc(OC)c2)cc1` it was 0% (inactive); in that of `CCCc1nc2ccccc2c(=O)n1NC(=O)c1c(O)c2cccc3c2n(c1=O)CCC3`, 0% (inactive); in that of `Fc1cccc2sc(Nc3nnc(-c4ccco4)o3)nc12`, 8% (inactive). Under `CC(CN1c2ccccc2Sc2ccccc21)N(C)C` (stereo not given) stands 0% (inactive); under `COCCNC(=O)CN1CCN(C(c2ccccc2)c2ccccc2)CC1`, 2% (inactive); under `Cc1nn(-c2ccc(F)cc2)c(C)c1NS(=O)(=O)c1ccc(Cl)cc1`, 11% (inactive). On to `O=C(CSc1ncnc2ccccc12)N1CCN(c2ccccc2)CC1`, for which the inhibition was 0% (inactive).

Regarding `COc1ccc2c(c1)c(CC(=O)O)c(C)n2C(=O)c1ccc(Cl)cc1`, the inhibition is 5% (inactive). Under `O=S(=O)(c1ccc(-c2csc(-c3cccnc3)n2)cc1)N1CCCCC1` stands 5% (inactive); under `CCOC(=O)n1c(=O)oc2cc(S(=O)(=O)N3CCCCC3)ccc21`, 7% (inactive); under `O=C(Nc1ccc2oc(Cc3ccc(Cl)cc3)nc2c1)c1cccnc1`, 0% (inactive). Turning to `CCOC(=O)c1c(C)oc2c1c(C=NCc1ccccn1)c(O)c1ccccc12`, the inhibition is 3% (inactive). Consider `Cc1cccc(C(=O)N2CCC(n3nnc4cc(F)ccc43)CC2)c1`, for which the inhibition was 0% (inactive). Under `CCCCCn1c(N2CCN(Cc3ccccc3)CC2)nc2c1c(=O)[nH]c(=O)n2C` stands 6% (inactive); under `Cc1ccc(NC(=O)CSC2=C(C#N)C(c3ccc4c(c3)OCO4)CC(=O)N2)cc1C` (stereo not given), 0% (inactive). Under `C=CCc1c(C)nc(SC)nc1Nc1ccc(C(=O)O)cc1` stands 6% (inactive). In the case of `COC(=O)c1ccccc1NC(=O)C1CCN(S(=O)(=O)c2cc(C)ccc2OC)CC1` it was 0% (inactive). For `Cc1ccc(C)c2[nH]c(=O)c(CCNC(=O)c3ccc(Br)o3)cc12`, the inhibition is 0% (inactive). In the case of `Cc1ccc(Nc2nnns2)cc1C` it was 4% (inactive); in that of `Cc1cncn1CCc1nc2c3ccccc3nc(=S)n2[nH]1`, 7% (inactive); in that of `c1ccc2c(c1)CNC1(CCCCC1)C2`, 3% (inactive).
